The values that follow come from PubChem BioAssay (NCI).

About 83,000 compounds went through this panel and 20% of them were active in at least one assay; those are over-represented in the sample as a whole.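 Values shown are percent growth following 48 h exposure of cells in 96-well plates to a single concentration of compound; below 10 was considered active.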 A number with no mark means an inactive call. Active and inactive are the calls of the source.

The assay has as its system SN12C renal. As to the kind of experiment: NCI-60 one-dose screen, 48 h (100 = growth as untreated, 0 = no growth, -100 = all killed). As to conditions: 10 µM unless noted. Here is the method:
Growth inhibition of the SN12C human tumor cell line is measured as a screen for anti-cancer activity. Cells are grown in 96 well plates and exposed to the test compound for 48 hours. Compounds are tested at a single concentration, which is 10^-5 M for most compounds. The reported endpoint is percent growth (GI% or GIPRCNT), where numbers from 0 - 100% represent growth inhibition, and numbers from -100% - 0 represent cell death. For example, a value of 40 represents 60% growth inhibition. A value of 0 means no net growth occurred over the course of the experiment. A value of -40 indicates 40% of cells at the beginning of the experiment died by the end of the experiment. A value of -100 means all cells are dead at the end of the experiment.
NCI-60 Human Tumor Cell Lines Screen was performed using the standard one-dose NCI protocol, which is described in more detail at https://dtp.cancer.gov/discovery_development/nci-60/default.htm.
Compounds with GIPRCNT values below 10 were considered active. Activity score was based on GIPRCNT using the following formula: […]
Score is 0 for GIPRCNT values of 100 or above, 50 for GIPRCNT values of 0, and 100 for GIPRCNT values of -100.
On to `OCCNc1ccccc1`, for which the growth is 108%. To `Cc1cc(Nc2ccc3c(c2)OCO3)c2cc3c(cc2n1)OCO3` belongs 47%; to `NC(CO)(CO)c1ccccc1`, 108%; to `CC1CC2C3CCC4=CC(=O)CCC4(C)C3CCC2(C)C1(O)C(=O)CO` (stereo not given), 102%.

For `C[n+]1cc2cc3c(cc2c2ccccc21)OCO3`, the growth was 9.45% (active).

In the case of `O=S(Cc1ccccc1)/C(=C/NC(=S)Nc1ccccc1)c1ccccc1` (stereo not given), the growth is 109%. On to `c1ccc(Oc2c3ccccc3nc3ccccc23)cc1`, for which the growth was 24.3%. Then `Cc1cccnc1NC1OC(=O)c2ccccc21` (stereo not given), with 105%. To `Cc1ccc(N)c(S(=O)(=O)O)c1` belongs 100%; to `OCCOc1ccc(-c2cc(-c3ccccn3)nc(-c3ccccn3)c2)cc1`, 11.7%; to `CCOC(C=O)OCC`, 102%.

`CCCC1OC(c2ccco2)OCC1CC` (stereo not given): the growth was 98.4%.

In the case of `CC(C)(C)[Si](C)(C)OCC1OC(n2cnc3c(N)ncnc32)CC1OS(C)(=O)=O` (stereo not given), the growth is 101%. `Cc1ccc(S(N)(=O)=O)cc1Cl`: the growth is 106%. To `COC(c1ccc2c(c1)OCO2)C(C)Br` (stereo not given) belongs 100%; to `CS(=O)(=O)c1ccc(/C=C\C(=O)O)cc1`, 103%.

As for `CC(C)(CC(=O)O)CC(=O)O`, the growth was 97.2%. Then `CCOC(=O)c1ccc(NC(C)=O)o1`, with 95.1%; and `CN(C)c1ccc(/C=C/C(=O)c2ccc(NC(N)=O)cc2)cc1`, with 93.3%; and `O=C(N/N=C\c1ccc(Cl)cc1Cl)c1ccncc1`, with 98.7%. To `CC(=O)c1cc(O)ccc1O` belongs 97.4%; to `Nc1ccc2c(c1)Cc1cc(N)c(N)cc1-2`, 93.3%; to `C=C1C(=O)C2CCC1C2` (stereo not given), 104%. To `N#C/C(=C\c1ccc(C#N)cc1)C(=O)c1ccccc1` belongs 95.7%; to `O=C(O)Cc1ccc(Cl)cc1`, 122%; to `COC(=O)c1ccc([N+](=O)[O-])c(C)c1`, 109%. Consider `C#CC(O)c1ccccc1` (stereo not given), for which the growth is 104%. Turning to `C=C(OC(C)=O)c1ccccc1`, the growth was 96%. As for `C=CCC(O)C=C` (stereo not given), the growth is 101%.

As for `COC1CC(OC(=O)c2ccc([N+](=O)[O-])cc2)C(COC(=O)c2ccc([N+](=O)[O-])cc2)O1` (stereo not given), the growth was 98.9%.

As for `O=C(NCc1ccccc1)c1cccc([N+](=O)[O-])c1`, the growth was 104%. To `CCCCCCCCNC(=O)C(C)C` belongs 95.8%; to `Cn1c(=O)c2[nH]c(CCCCC(=O)O)nc2n(C)c1=O`, 104%; to `Cc1ccc(NC(=O)c2ccccc2Cl)cc1`, 101%. To `NNc1ncnc2nc[nH]c12` belongs 74.6%. To `CC(C)(C)CC1(C)NC(=O)NC1=O` (stereo not given) belongs 110%. Turning to `CCOc1ccc(C(=O)NCC(C)C)cc1`, the growth was 99.9%. Turning to `CCOC(=O)c1c(C)[nH]c(C)c1C=O`, the growth is 95.8%. Then `OCC(O)COc1ccc(Cl)cc1Cl` (stereo not given), with 95%; and `CCCCOC(=O)c1ccccc1O`, with 107%.
